# Measurements reported in PubChem BioAssay.
# The source made the active and inactive calls.
# Legend:
# [1] = optical density shifts of acrAB sulA E. coli – strain DRC41, OD650, 48 h, E. coli filamentation inducer project, primary screen (AID 1152); conditions: higher = more signal, called active from +8 up or from −8 down;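 also: E. coli MC1000 strain DRC41 lacking acrAB efflux pump and sulA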
# [2] = probe aLefty1 binding on compound microarray – biochemical, small-molecule microarray, 635/667 nm fluorescence, primary screen (AID 1153); conditions: higher = more signal;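 also: score merges spot fluorescence with signal-to-noise ratio from the scanned slide images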
# [3] = plasmodial surface anion channel blockers, osmotic lysis – cell-based, P. falciparum Indochina, OD700, 1 h, primary screen (AID 1154); conditions: P. falciparum Indochina infected RBC osmotic lysis, higher = more signal, called active from +8 up or from −8 down
# [4] = plasmodial surface anion channel blockers, osmotic lysis – cell-based, P. falciparum Indochina, OD700, 2 h, primary screen (AID 1155);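 also: lysis reports solute entry through the parasite surface anion channel PSAC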; conditions: P. falciparum Indochina infected erythrocytes, higher = more signal, called active from +8 up or from −8 down
# [5] = changes in parasitized red cell lysis, either direction – P. falciparum Indochina, OD700, 3 h, PSAC antagonist project, primary screen (AID 1156); conditions: P. falciparum-infected erythrocytes, osmotic lysis, higher = more signal, called active from +8 up or from −8 down
# [6] = plasmodial surface anion channel blockers, osmotic lysis – cell-based, P. falciparum Indochina, OD700, 18 h, primary screen (AID 1157); conditions: P. falciparum Indochina infected erythrocytes, osmotic lysis OD700, 18 h; higher = more signal, called active from +8 up or from −8 down
# [7] = S6 kinase pathway phospho-S6 level changes – cell-based, A549, cytoblot, luminescence, serum-stimulated, primary screen (AID 1158); conditions: 5 h, higher = more signal;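 also: serum-stimulated A549 lung adenocarcinoma cells; signal is phosphorylated S6 detected by cytoblot immunostaining with HRP secondary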
# [8] = molecular target: NADPH oxidase 2 (Homo sapiens) (UniProt P04839); assay: compounds shifting NOX2 Amplex Red fluorescence – cell-based, HEK293-NOX2, PMA-stimulated, NOX inhibitor project, primary screen (AID 1159); conditions: 45 min, higher = more signal, called active from +8 up or from −8 down; also: test concentration not given here
# NADPH oxidase 2 (Homo sapiens), sequence (P04839 whole entry, looked up): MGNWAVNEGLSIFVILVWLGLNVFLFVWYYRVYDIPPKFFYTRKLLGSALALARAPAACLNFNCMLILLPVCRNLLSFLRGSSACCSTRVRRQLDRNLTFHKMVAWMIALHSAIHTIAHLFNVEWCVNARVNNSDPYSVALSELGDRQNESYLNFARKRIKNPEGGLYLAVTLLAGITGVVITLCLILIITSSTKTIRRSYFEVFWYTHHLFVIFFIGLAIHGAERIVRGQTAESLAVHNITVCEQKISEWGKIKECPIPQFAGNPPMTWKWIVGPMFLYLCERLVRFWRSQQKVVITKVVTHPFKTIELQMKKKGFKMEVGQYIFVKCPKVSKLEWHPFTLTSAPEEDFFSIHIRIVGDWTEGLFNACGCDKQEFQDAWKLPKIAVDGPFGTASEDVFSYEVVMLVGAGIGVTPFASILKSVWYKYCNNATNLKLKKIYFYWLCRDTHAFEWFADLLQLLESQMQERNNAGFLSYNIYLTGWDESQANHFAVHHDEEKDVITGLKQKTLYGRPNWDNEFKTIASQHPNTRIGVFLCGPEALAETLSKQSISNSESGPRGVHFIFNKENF
# [9] = molecular target: NADPH oxidase 4 (Homo sapiens) (UniProt Q9NPH5); assay: compounds shifting NOX4 Amplex Red fluorescence – cell-based, HEK293-NOX4, tetracycline-induced, NOX inhibitor project, primary screen (AID 1160); conditions: HEK293-NOX4, Amplex Red H2O2 fluorescence, 45 min; higher = more signal, called active from +8 up or from −8 down
# NADPH oxidase 4 (Homo sapiens), sequence (Q9NPH5 whole entry, looked up): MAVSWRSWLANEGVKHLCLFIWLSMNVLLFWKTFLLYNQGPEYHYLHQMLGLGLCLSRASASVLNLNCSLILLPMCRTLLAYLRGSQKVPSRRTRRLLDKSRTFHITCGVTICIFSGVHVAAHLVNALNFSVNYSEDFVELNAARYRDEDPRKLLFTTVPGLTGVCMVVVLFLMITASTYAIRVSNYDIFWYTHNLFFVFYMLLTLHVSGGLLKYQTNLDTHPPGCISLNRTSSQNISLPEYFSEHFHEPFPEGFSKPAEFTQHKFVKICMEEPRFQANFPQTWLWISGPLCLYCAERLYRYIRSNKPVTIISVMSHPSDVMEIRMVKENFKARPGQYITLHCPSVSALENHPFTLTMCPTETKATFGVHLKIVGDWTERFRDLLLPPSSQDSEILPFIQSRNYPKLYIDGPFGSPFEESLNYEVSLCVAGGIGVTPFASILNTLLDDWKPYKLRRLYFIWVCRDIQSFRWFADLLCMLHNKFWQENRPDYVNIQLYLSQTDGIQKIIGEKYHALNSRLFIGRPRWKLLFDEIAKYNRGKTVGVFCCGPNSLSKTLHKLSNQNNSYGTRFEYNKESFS
# [10] = molecular target: NADPH oxidase 5 (Homo sapiens) (UniProt Q96PH1); assay: compounds shifting NOX5 Amplex Red fluorescence – cell-based, HEK293-NOX5, NOX inhibitor project, primary screen (AID 1161); conditions: HEK293-NOX5, ionomycin, 45 min, higher = more signal
# NADPH oxidase 5 (Homo sapiens), sequence (Q96PH1 whole entry, looked up): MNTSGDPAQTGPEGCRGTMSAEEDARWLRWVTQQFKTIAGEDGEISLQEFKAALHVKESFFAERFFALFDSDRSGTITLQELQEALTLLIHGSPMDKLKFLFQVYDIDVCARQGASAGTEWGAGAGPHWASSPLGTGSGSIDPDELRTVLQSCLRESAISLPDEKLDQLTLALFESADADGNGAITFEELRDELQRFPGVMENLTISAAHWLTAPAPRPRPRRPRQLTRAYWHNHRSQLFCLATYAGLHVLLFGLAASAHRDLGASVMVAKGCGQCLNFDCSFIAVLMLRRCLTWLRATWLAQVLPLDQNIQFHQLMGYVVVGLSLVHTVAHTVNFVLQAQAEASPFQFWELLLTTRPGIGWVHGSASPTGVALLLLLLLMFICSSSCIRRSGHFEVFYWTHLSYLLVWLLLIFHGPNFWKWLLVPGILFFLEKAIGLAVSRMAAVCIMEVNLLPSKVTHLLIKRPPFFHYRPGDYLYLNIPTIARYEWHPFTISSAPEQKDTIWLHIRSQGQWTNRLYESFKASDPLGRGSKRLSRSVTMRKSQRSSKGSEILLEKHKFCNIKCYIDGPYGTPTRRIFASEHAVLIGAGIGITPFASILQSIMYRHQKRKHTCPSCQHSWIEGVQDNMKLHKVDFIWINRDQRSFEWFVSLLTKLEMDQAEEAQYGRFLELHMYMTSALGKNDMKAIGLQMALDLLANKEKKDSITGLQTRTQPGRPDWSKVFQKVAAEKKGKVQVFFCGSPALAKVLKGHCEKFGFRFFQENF
SMILES,z-score [1],composite z-score [2],z-score [3],z-score [4],z-score [5],z-score [6],z-score [7],z-score [8],z-score [9],z-score [10]
CN(C)C(=O)[C@@]1(Cc2ccccc2N=[N+]=[N-])N=C(c2ccc(OCCCO)cc2)O[C@H]1c1ccccc1N=[N+]=[N-],0.0086 (inactive),-0.213,31.3 (active),29.7 (active),2.54 (inactive),3.39 (inactive),0.246,-1.34 (inactive),-0.493 (inactive),-2
O=C1OCC=C[C@H]2OC34C=CCN(CCN5CCOCC5)C(=O)[C@H]3N(CCCCCO)C(=O)[C@@H]4[C@@H]12 (stereo not given in full),-0.457 (inactive),-0.045,1.69 (inactive),0.526 (inactive),1.5 (inactive),0.0882 (inactive),2.31,0.922 (inactive),0.379 (inactive),2.1
[N-]=[N+]=NCc1ccccc1[C@H]1OC(c2ccc(OCCCO)cc2)=N[C@@]1(Cc1ccccc1N=[N+]=[N-])C(=O)N1CCCCC1,0.369 (inactive),0.72,27.7 (active),21.4 (active),2.7 (inactive),4.56 (inactive),-0.0152,-2.52 (inactive),0.328 (inactive),-0.575
Cc1ccc(S[C@]2(C(=O)O)CC(=O)N(Cc3ccccc3C(F)(F)F)[C@@H]2c2ccc(CO)cc2)cc1,0.281 (inactive),-0.109,4.63 (inactive),0.388 (inactive),0.0934 (inactive),0.231 (inactive),-0.854,0.375 (inactive),0.152 (inactive),0.476
COc1ccc([Si](C)(C)[C@H]2[C@H](CCn3cc(CCO)nn3)O[C@@]3(C(=O)N(Cc4cccc(N5C(=O)c6cccc7cccc5c67)c4)c4ccccc43)[C@@H]2C)cc1,0.652 (inactive),0.466,5.3 (inactive),2.43 (inactive),1.32 (inactive),1.36 (inactive),0.615,0.782 (inactive),1.74 (inactive),2.97
C[N+](C)(C)CCCCCCNC(=O)[C@@H]1C[C@@H]2C(=O)NCC(=O)N2[C@@H]1c1cccc(OCCO)c1,1.73 (inactive),0.197,3.17 (inactive),-1.25 (inactive),1.56 (inactive),-1.95 (inactive),0.927,-2.72 (inactive),-4.12 (inactive),-5.67
CN(C)CCCCNC(=O)[C@H]1C[C@H]2C(=O)N[C@@H](CCCC[N+](C)(C)C)C(=O)N2[C@H]1c1cccc(OCCO)c1,0.125 (inactive),0.145,3.16 (inactive),0.77 (inactive),0.675 (inactive),0.178 (inactive),-0.294,2.19 (inactive),1.58 (inactive),1.26
COc1ccccc1CN1C(=O)c2ccccc2[C@](Cc2ccccc2I)(C(=O)NCCN2CCOCC2)[C@@H]1c1ccc(CO)cc1,0.117 (inactive),-0.181,9.62 (active),0.349 (inactive),-0.113 (inactive),-0.385 (inactive),1.39,-1.81 (inactive),0.454 (inactive),-0.824
COCCOC(=O)N1C(=O)[C@@]2(c3cc(C#CCNC(N)=O)ccc31)[C@H](C(=O)N1CCCCCCC1)[C@H]1C(=O)O[C@H](c3ccccc3)[C@H](c3ccccc3)N1[C@@H]2c1ccc(OCCO)cc1,0.0904 (inactive),0.174,4.45 (inactive),1.89 (inactive),1.99 (inactive),1.25 (inactive),0.437,1.53 (inactive),1.25 (inactive),0.0911
O=C1O[C@H](c2ccccc2)[C@H](c2ccccc2)N2[C@H]1[C@@H](C(=O)N1CCCCCCC1)[C@]1(C(=O)Nc3ccc(C#CCCO)cc31)[C@H]2c1ccc(OCCO)cc1,0.543 (inactive),3.09,10.3 (active),2.04 (inactive),1.21 (inactive),1.02 (inactive),0.456,1.11 (inactive),0.597 (inactive),1.25
COc1ccc(C#Cc2ccc3c(c2)[C@]2(C(=O)N3)[C@H](c3ccc(OCCO)cc3)N3[C@H](c4ccccc4)[C@H](c4ccccc4)OC(=O)[C@H]3[C@@H]2C(=O)N2CCN(c3ncccn3)CC2)cc1,2.34 (inactive),0.0436,3.2 (inactive),0.964 (inactive),-1.48 (inactive),-0.856 (inactive),0.379,1.15 (inactive),0.706 (inactive),1.34
COc1cc2c(cc1OC)CN(C(=O)[C@@H]1[C@H]3C(=O)O[C@H](c4ccccc4)[C@H](c4ccccc4)N3[C@H](c3ccc(O)cc3)[C@@]13C(=O)Nc1ccc(C#CCNC(N)=O)cc13)CC2,0.108 (inactive),0.231,1.1 (inactive),0.218 (inactive),-0.83 (inactive),-0.0717 (inactive),-0.419,0.842 (inactive),0.157 (inactive),0.432
